In PubChem BioAssay AID1490 (National Center for Advancing Translational Sciences (NCATS), 2009):
About 11,000 (3.5%) of roughly 310,000 compounds were called active. Roughly 4% stayed inconclusive and do not appear here. The sample holds actives, similar compounds and a random draw of the others, so the mix is not that of the screen. Calls follow the shape of the dose curve; as a rule, active = well fitted inhibition curve with a large enough effect; inconclusive = small, poorly fitted or top-dose-only effect, or another doubt; inactive = no such curve, though single readings can be large or run the other way. More than one record can exist for a structure, and the calls need not agree.
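Also: the enzyme is Sfp with the accession as filed and its product quenches rhodamine fluorescence.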
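For largest response in the series, negative = inhibition in this document: 0% = enzyme reaction without inhibitor and -100% = no enzyme wells.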
Potency is read from the fitted curve at half-maximal effect.

The compounds below were run against 4'-phosphopantetheinyl transferase ffp (Bacillus subtilis) (UniProt Q9F4F7) (assay: qHTS Assay for Inhibitors of Bacillus subtilis Sfp phosphopantetheinyl transferase (PPTase)). Conditions: Biochemical Sfp PPTase activity.
In short: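 Sfp 15 nM + cpd, 15 min RT; start w/ rhodamine-CoA 5 uM, BHQ-2-YbbR 12.5 uM (final); 50 mM Hepes pH 7.6, 10 mM MgCl2, 0.01% NP-40, 0.01% BSA; read 525/598 nm at 0 and 30 min.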
Cc1ccc(OCCCC(=O)Nc2ccc(S(=O)(=O)Nc3cc(C)nc(C)n3)cc2)cc1 was tested, and the largest response in the series, negative = inhibition was 5.46% (inactive).
In the case of CCn1c(SCC(=O)NC2CC2)nnc1-c1ccncc1, the largest response in the series, negative = inhibition was 12.1% (inactive).
In the case of CCc1nc(Nc2ccc(NC(C)=O)cc2)c2oc3ccccc3c2n1, the largest response in the series, negative = inhibition was 3.27% (inactive).
COC(=O)c1ccc(/C=N\n2c(C)nnc2C)cc1 was tested, and the largest response in the series, negative = inhibition was 13.8% (inactive).
For CCC(=O)Nc1sc(C(=O)N2CCCCC2)c(C)c1C#N, the largest response in the series, negative = inhibition was 8.83% (inactive).
Nc1ncn(C2OC(CO)C(O)C2O)c(=O)n1 (stereo unspecified) was tested, and the largest response in the series, negative = inhibition was 21.6% (inactive).
With Cc1cc(C)c(S(=O)(=O)c2cc(F)ccc2C)c(=O)[nH]1 the largest response in the series, negative = inhibition was 27.3% (inactive).
For Cc1ccc(S(=O)(=O)NCCC(=O)Nc2cccc(S(N)(=O)=O)c2)cc1C, the largest response in the series, negative = inhibition was -1.6% (inactive).
For CCN1C(=O)/C(=C2/Sc3ccccc3N2CCCS(=O)(=O)O)SC1=S, the Potency was 79.4 µM (active) and the largest response in the series, negative = inhibition was 8.36% (inactive).
COc1ccccc1-c1nnc(SCC(=O)Nc2ccccc2)o1 was tested, and the largest response in the series, negative = inhibition was 1.67% (inactive).
For CCCOc1ccc(C2=CSC3=NCCN23)cc1Cl, the largest response in the series, negative = inhibition was 16% (inactive).
For COCOc1cc(OC)ccc1C(=O)/C=C/c1ccc([N+](=O)[O-])cc1, the largest response in the series, negative = inhibition was 0.0276% (inactive).
For COC(=O)c1ccc(NC(=O)CSc2nncn2-c2cccnc2)cc1, the largest response in the series, negative = inhibition was 16.4% (inactive).
In the case of O=C(Nc1ncc([N+](=O)[O-])s1)C1COc2ccccc2O1 (stereo unspecified), the largest response in the series, negative = inhibition was -25.4% (inactive).
COc1ccccc1C(=O)NN1C(=O)C2C3C=CC(O3)C2C1=O (stereo unspecified) was tested, and the Potency was 56.2 µM (active).
COc1ccc(NC(=O)CCS(=O)(=O)c2cc3c(cc2Cl)NC(=O)CO3)cc1OC was tested, and the largest response in the series, negative = inhibition was 8.75% (inactive).
Cc1ccc2c(N)c(C(=O)c3ccccc3)sc2n1 was tested, and the largest response in the series, negative = inhibition was -25.4% (inactive).
For N#CC1=C(N)C(C#N)(C#N)[C@H](c2ccsc2)[C@H]2COCC=C12, the Potency was 2.51 µM (active).
In the case of Cc1ccccc1/C=C\c1nc(O)c([N+](=O)[O-])c(=O)[nH]1, the largest response in the series, negative = inhibition was 2.6% (inactive).
In the case of COc1ccc(-n2cc(-c3ccccc3)c3c(=S)nc[nH]c32)cc1, the largest response in the series, negative = inhibition was 7.93% (inactive).
In the case of CC(C)C(N)C(=O)OCCOCn1cnc2c(=O)[nH]c(N)nc21 (stereo unspecified), the largest response in the series, negative = inhibition was -9.12% (inactive).
In the case of O=C1[C@H]2[C@H]3[C@H](O)[C@H](O)C/C(=N/OCc4ccccc4)[C@H]3CC[C@@H]2C(=O)N1Cc1ccccc1, the largest response in the series, negative = inhibition was -7.38% (inactive).
O=C(/C=C/c1ccco1)Nc1ccc(Oc2ccccc2)cc1 was tested, and the largest response in the series, negative = inhibition was 2.06% (inactive).
With CCCOc1ccc(/C(O)=C2/C(=O)C(=O)N(CCN(C)C)C2c2ccc(OC)c(OC)c2)cc1 (stereo unspecified) the Potency was 79.4 µM (active).
CCCCN1C(=O)/C(=C2/Sc3ccc(Cl)cc3N2CC)SC1=S was tested, and the largest response in the series, negative = inhibition was 3.35% (inactive).
